Data on six compounds can be found in PubChem BioAssay (Tox21).

Records with an inconclusive call do not appear. Active and inactive are the calls of the source. Unless noted, calls follow the shape of the dose curve; as a rule, active = well fitted curve in the direction sought with a large enough effect in the repeat runs; inconclusive = weak or mixed curves; inactive = no such curve, though single readings can be large; an effect the other way counts as inactive or inconclusive.

Experiment [1] can be described thus: qHTS assay to identify small molecule agonists of the peroxisome proliferator-activated receptor delta (PPARd) signaling pathway - cell viability counter screen (AID 743211). Also: nearly all actives have a fitted effect of over 55% in size. Summed up:
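Viability of GeneBLAzer PPARd UAS-bla HEK293H cells was assessed after 17 h compound incubation at 37C, using CellTiter-Glo reagent added after the reporter read and luminescence recorded 30 min later.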

The nature of experiment [2]: qHTS assay to identify small molecule antagonists of the peroxisome proliferator-activated receptor delta (PPARd) signaling pathway - cell viability counter screen (AID 743213). Also: nearly all actives have a fitted effect of over 50% in size. Summed up:
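Luminescence from CellTiter-Glo, added after the bla read and incubated 30 min at room temperature, gives viability of HEK293H PPARd-bla cells exposed to compounds for 17 h at 37 C with 300 nM L165041.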

Experiment [3] addresses Bile acid receptor (Homo sapiens) (UniProt Q96RI1). The experiment in a line: qHTS assay to identify small molecule antagonists of the farnesoid-X-receptor (FXR) signaling pathway (AID 743217; active = well fitted inhibition curve with a large enough effect in the signal ratio in the repeat runs, not every such curve was filed as active; the % refers to the signal ratio). Summed up: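 Test compounds are pin-transferred onto FXR-bla HEK 293T cells, then chenodeoxycholic acid is added at 50 uM final. After 16 h at 37 °C, LiveBLAzer B/G substrate is applied for 2 h at room temperature and fluorescence read.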
For orientation: In qHTS, concentration-response curves come from the screen itself.

For experiment [4] the target is unchanged. Put plainly: qHTS assay to identify small molecule agonists of the farnesoid-X-receptor (FXR) signaling pathway (AID 743220; active = well fitted activation curve with a large enough effect in the signal ratio in the repeat runs, not every such curve was filed as active; the % refers to the signal ratio). Summed up:
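FXR-UAS-bla HEK 293T cells carrying a UAS-driven beta-lactamase reporter were plated for 5 h at 37C/5% CO2, then exposed to DMSO-dissolved Tox21 10K compounds for 16 h at 37C. A LiveBLAzer B/G FRET substrate was loaded for 2 h at room temperature before fluorescence reading.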

Experiment [5] is described as follows: qHTS assay to identify small molecule antagonists of the farnesoid-X-receptor (FXR) signaling pathway - cell viability counter screen (AID 743221; active = well fitted cell-killing curve with a large enough effect in the repeat runs, not every such curve was filed as active; also: nearly all actives have a fitted effect of over 50% in size). In a few lines: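 Quantitative HTS of the Tox21 10K library run in parallel with the beta-lactamase reporter read. HEK 293T cells carrying a UAS-driven bla reporter got compound and 50 uM CDCA (final) for 16 h; ATP-based luminescence followed.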

Experiment [6] deals with Vitamin D3 receptor (Homo sapiens) (UniProt P11473). The experiment in a line: qHTS assay to identify small molecule agonists of the vitamin D receptor (VDR) signaling pathway (AID 743222; calls by dose curve). In a few lines:
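Tox21 cell reporter format: VDR-bla line, 16 h compound exposure in 5% CO2 at 37C, then fluorescence intensity after 2 h with LiveBLAzer B/G FRET substrate.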

Experiment [7] has the same target. Put plainly: qHTS assay to identify small molecule antagonists of the vitamin D receptor (VDR) signaling pathway (AID 743223; active = well fitted inhibition curve with a large enough effect in the signal ratio in the repeat runs, not every such curve was filed as active; the % refers to the signal ratio). Summed up:
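Fluorescence from LiveBLAzer B/G FRET substrate, read after 2 h at room temperature, reflects beta-lactamase reporter activity in VDR-bla cells treated 16 h at 37C with compounds and agonist 1alpha,25-dihydroxyvitamin D3 (3 nM final).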

Experiment [8] is described as follows: qHTS assay to identify small molecule agonists of the vitamin D receptor (VDR) signaling pathway - cell viability counter screen (AID 743224). Also: series mostly up to about 63 µM; nearly all actives have a fitted effect of over 50% in size. Summed up: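 CellTiter-Glo viability readout on VDR-bla cells, measured after 16 h of compound treatment at 37C in the same wells.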
The nature of experiment [9]: qHTS assay to identify small molecule antagonists of the vitamin D receptor (VDR) signaling pathway - cell viability counter screen (AID 743225). Also: nearly all actives have a fitted effect of over 50% in size. Summed up:
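Cells (VDR-UAS-bla HEK 293T) are plated, rested 4 h at 37C, dosed with compound and 3 nM final 1-alpha,25-dihydroxy vitamin D3, and incubated 16 h. Viability is taken from CellTiter-Glo luminescence in the reporter wells.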

Experiment [10] is described as follows: qHTS assay to identify small molecule agonists of the endoplasmic reticulum stress response signaling pathway (AID 1159516; active = well fitted activation curve with a large enough effect in the signal ratio in the repeat runs, not every such curve was filed as active; the % refers to the signal ratio). Summed up:
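Fluorescence at 460 and 530 nm (405 nm excitation) reports beta-lactamase from an ER stress response element in HeLa cells treated 5 hr at 37 C.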

Experiment [11] is described as follows: qHTS assay to identify small molecule agonists of the endoplasmic reticulum stress response signaling pathway - cell viability counter screen (AID 1159517; calls by dose curve). Summed up:
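ESRE-bla HeLa cells (1,500/well) were plated overnight at 37 C and exposed to compounds for 5 hr. After the 2 hr beta-lactamase substrate read, CellTiter-Glo went into the same wells, and luminescence was read after 30 min at room temperature.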

The nature of experiment [12]: qHTS assay to identify small molecule antagonists of the retinoid-related orphan receptor gamma (ROR-gamma) signaling pathway - cell viability counter screen (AID 1159520). Also: nearly all actives have a fitted effect of over 50% in size. Summed up:
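Cytotoxicity was read from cellular ATP (CellTiter-Glo luminescence) after 16 hr at 37 C with 1 uM doxycycline induction. The inducer was added 2 hr after compound transfer to Tet-on ROR gamma CHO cells.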

Experiment [13] deals with Nuclear receptor ROR-gamma (Homo sapiens) (UniProt P51449). The experiment in a line: qHTS assay to identify small molecule antagonists of the retinoid-related orphan receptor gamma (ROR-gamma) signaling pathway (AID 1159521; also: nearly all actives have a fitted effect of over 50% in size; also: potency is read from the fitted curve at half-maximal effect). In a few lines: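 RORγ antagonism is scored from reduced reporter luminescence in Tet-on CHO cells. Induction used 1 uM final doxycycline hyclate for 16 h at 37 C, following a 2 h compound exposure.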

Experiment [14] can be described thus: qHTS assay to identify small molecule agonists of the AP-1 signaling pathway - cell viability counter screen (AID 1159525; calls by dose curve; also: nearly all actives have a fitted effect of over 55% in size). Summed up:
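Intracellular ATP by Cell Titer Glo luminescence (30 min, RT) in the same ME-180 AP-1-bla wells after the 5 h compound exposure at 37 °C. Normalised to tetra n-octyl ammonium bromide and DMSO controls.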

The target of experiment [15] is Peroxisome proliferator-activated receptor delta (Homo sapiens) (UniProt Q03181). Put plainly: qHTS assay to identify small molecule agonists of the peroxisome proliferator-activated receptor delta (PPARd) signaling pathway (AID 743212; calls by dose curve;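 also: HEK293H cells with PPARd UAS beta-lactamase reporter GeneBLAzer system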). Summed up:
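Beta-lactamase reporter readout: a ratiometric FRET signal from the LiveBLAzer substrate after 2 h at room temperature. Compound exposure at 37 °C in PPARδ-bla HEK293H cells driven by an upstream activator sequence.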

For experiment [16] the target is unchanged. Put plainly: qHTS assay to identify small molecule antagonists of the peroxisome proliferator-activated receptor delta (PPARd) signaling pathway (AID 743215; active = well fitted inhibition curve with a large enough effect in the signal ratio in the repeat runs, not every such curve was filed as active; the % refers to the signal ratio;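 also: cells stimulated with agonist L165041 at 300 nM final during compound exposure; series mostly up to about 62 µM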). In a few lines: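 Here, a reporter line (HEK293H, beta-lactamase under a UAS) measures PPARd signaling. Compounds are tested against agonist L165041 at 300 nM final concentration over 17 h at 37 C, with fluorescence read after substrate.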

Experiment [17] can be described thus: qHTS assay to identify small molecule agonists of the farnesoid-X-receptor (FXR) signaling pathway - cell viability counter screen (AID 743218). Also: nearly all actives have a fitted effect of over 45% in size. In a few lines:
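Quantitative HTS counter screen measuring ATP-based viability via CellTiter-Glo luminescence in HEK 293T cells carrying a UAS-driven beta-lactamase reporter, after 16 h compound exposure at 37 C.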

Experiment [18] can be described thus: qHTS assay to identify small molecule agonists of the AP-1 signaling pathway (AID 1159526; calls by dose curve).
The target in experiment [19] is Retinoic acid receptor RXR-alpha (Homo sapiens) (UniProt P19793). The experiment in a line: qHTS assay to identify small molecule agonists of the RXR signaling pathway (AID 1159527; calls by dose curve; also: nearly all actives have a fitted effect of over 35% in size). In a few lines: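 qHTS of the Tox21 10K library in GeneBLAzer RXR-alpha HEK 293T cells carrying a beta-lactamase reporter […]; 16 hr treatment, 9-cis retinoic acid as agonist control, FRET read-out.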
Retinoic acid receptor RXR-alpha (Homo sapiens), sequence (P19793 whole entry, looked up): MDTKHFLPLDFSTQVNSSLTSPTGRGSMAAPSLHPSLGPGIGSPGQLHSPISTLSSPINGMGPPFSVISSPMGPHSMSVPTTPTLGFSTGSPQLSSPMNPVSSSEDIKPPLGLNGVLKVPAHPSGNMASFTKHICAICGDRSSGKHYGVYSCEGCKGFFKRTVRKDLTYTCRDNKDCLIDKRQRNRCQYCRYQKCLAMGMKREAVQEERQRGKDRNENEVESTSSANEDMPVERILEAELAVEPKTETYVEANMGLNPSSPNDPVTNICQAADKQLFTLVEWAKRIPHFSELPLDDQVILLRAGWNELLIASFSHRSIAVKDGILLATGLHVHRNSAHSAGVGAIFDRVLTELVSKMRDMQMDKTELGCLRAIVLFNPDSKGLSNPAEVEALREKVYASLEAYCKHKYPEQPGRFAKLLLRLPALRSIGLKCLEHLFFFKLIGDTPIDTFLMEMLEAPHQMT

Peroxisome proliferator-activated receptor delta (Homo sapiens), sequence (Q03181 whole entry, looked up): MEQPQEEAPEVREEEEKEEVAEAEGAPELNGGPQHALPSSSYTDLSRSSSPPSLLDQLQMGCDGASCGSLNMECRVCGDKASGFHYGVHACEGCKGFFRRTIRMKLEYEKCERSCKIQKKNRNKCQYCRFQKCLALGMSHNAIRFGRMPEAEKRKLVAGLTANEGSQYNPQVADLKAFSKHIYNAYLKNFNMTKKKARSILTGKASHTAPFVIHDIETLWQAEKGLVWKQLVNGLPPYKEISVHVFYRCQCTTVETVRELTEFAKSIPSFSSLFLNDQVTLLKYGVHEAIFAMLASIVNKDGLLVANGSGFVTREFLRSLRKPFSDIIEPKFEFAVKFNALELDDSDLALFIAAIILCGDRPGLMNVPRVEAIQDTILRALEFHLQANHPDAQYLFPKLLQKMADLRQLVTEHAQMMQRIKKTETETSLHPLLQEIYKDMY
Bile acid receptor (Homo sapiens), sequence (Q96RI1 whole entry, looked up): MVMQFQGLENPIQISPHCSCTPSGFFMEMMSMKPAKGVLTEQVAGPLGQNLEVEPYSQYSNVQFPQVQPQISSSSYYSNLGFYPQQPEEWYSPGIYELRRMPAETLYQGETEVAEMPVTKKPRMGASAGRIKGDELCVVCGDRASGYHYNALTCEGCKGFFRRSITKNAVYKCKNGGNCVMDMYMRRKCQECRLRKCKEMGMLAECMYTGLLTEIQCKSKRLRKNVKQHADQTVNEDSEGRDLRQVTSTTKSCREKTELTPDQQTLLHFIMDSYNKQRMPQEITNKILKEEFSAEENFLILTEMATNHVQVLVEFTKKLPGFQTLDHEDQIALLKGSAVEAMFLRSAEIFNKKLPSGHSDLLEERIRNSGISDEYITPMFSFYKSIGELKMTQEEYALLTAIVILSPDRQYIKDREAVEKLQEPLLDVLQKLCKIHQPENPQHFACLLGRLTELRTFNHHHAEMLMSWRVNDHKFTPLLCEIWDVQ
Vitamin D3 receptor (Homo sapiens), sequence (P11473 whole entry, looked up): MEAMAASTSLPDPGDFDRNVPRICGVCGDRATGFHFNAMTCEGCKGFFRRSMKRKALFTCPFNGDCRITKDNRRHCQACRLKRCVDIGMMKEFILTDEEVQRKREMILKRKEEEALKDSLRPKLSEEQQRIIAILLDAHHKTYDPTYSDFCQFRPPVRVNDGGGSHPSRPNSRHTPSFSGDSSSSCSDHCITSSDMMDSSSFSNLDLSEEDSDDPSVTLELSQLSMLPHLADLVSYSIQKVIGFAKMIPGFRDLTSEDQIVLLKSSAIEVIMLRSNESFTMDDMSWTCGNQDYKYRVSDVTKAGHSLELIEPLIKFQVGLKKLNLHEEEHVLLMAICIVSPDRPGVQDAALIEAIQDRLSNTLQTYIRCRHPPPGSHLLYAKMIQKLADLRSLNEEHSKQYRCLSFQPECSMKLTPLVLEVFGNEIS

Take `CCOP(=S)(OCC)SCn1c(=O)oc2cc(Cl)ccc21`: the Potency result in experiment [1], in [2], in experiment [3], in experiment [4], in experiment [5] and in [7] was “inactive” throughout. The Potency result in experiment [8], in experiment [9], in experiment [10], in experiment [11], in experiment [12] and in experiment [14] was “inactive” in each case. The compound was called inactive in experiment [6]. Also, the Potency in experiment [13] was 32.9 µM (active).

With `CCOP(=S)(OCC)SCSC(C)(C)C`, the Potency entry in experiment [1], in experiment [15], in [2], in [16], in experiment [17] and in experiment [5] was “inactive” throughout. Moreover, the Potency entry in experiment [7], in experiment [8], in experiment [9], in [10], in experiment [11] and in [12] was “inactive” throughout. For the same compound, the Potency result in [14] and in [19] was “inactive” each time. Also, the compound was called inactive in experiment [6] and in experiment [18].

For the compound `N#CCCCCC#N`, the Potency result in experiment [1], in experiment [15], in experiment [2], in [16], in experiment [3] and in [17] was “inactive” throughout. Further, the Potency entry in experiment [4], in experiment [5], in [7], in experiment [8], in experiment [9] and in experiment [10] was “inactive” in each case. Moreover, the Potency entry in [11], in experiment [12], in experiment [13], in experiment [14] and in experiment [19] was “inactive” each time. The compound was called inactive in experiment [6] and in experiment [18].

For `Clc1cccc(C(Cl)(Cl)Cl)n1`, the Potency result in experiment [1], in experiment [2], in experiment [3], in experiment [4], in experiment [5] and in [8] was “inactive” each time. Besides, the Potency entry in [9], in experiment [10], in experiment [11], in experiment [12], in experiment [13] and in experiment [14] was “inactive” each time. In addition, in experiment [19], the Potency result was “inactive”. For the same compound, the outcome in experiment [18] was inactive.

For the compound `Nc1ncn[nH]1`, the Potency result in experiment [1], in experiment [15], in [2], in experiment [16], in experiment [3] and in [17] was “inactive” each time. Also, the Potency entry in [4], in experiment [5], in experiment [8], in [9], in [10] and in [11] was “inactive” in each case. Moreover, the Potency result in experiment [12], in experiment [13], in experiment [14] and in experiment [19] was “inactive” in each case. Further, the compound was called inactive in experiment [18].

Regarding `CCOS(=O)(=O)OCC`, the Potency entry in [1], in [15], in experiment [2], in experiment [16], in experiment [5] and in experiment [7] was “inactive” each time. In addition, the Potency entry in experiment [8], in experiment [9], in experiment [10], in [11], in experiment [12] and in [13] was “inactive” each time. Further, the Potency result in experiment [14] and in [19] was “inactive” in each case. Besides, the result in experiment [6] and in experiment [18] was inactive.
